Screening results from PubChem.
Shown are actives, neighbours in structure and some others; about 27% of the full set was active somewhere.
Cav32 inh: inhibitors of human Cav3.2 T-type calcium channel | O95180 | B-score at 10 µM | 100,000 compounds, 4% hits | Cav3.2-expressing cells, Fluo-4 calcium fluorescence FDSS; hits give low values;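 active means single-dose well whose peak fluorescence ratio is a statistical outlier from its plate by either plate-standardised score or position-corrected B-score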
CYP2C9 inhib: human CYP2C9 inhibition; P11712; CYP2C9 Supersomes, luciferin-H conversion, luminescence; inhibition, % at 5 µM; 96,000 compounds, 20% hits; AID 777;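 active means blocking of liver enzyme CYP2C9 beyond about 50% at 5 µM, limit read from the data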
CYP2C19 inhib: human CYP2C19 inhibition | P33261 | AID 778 | inhibition, % at 5 µM | 96,000 compounds, 21% hits | CYP2C19 Supersomes, luciferin-H EGE luminescence, 30 min;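 active means CYP2C19 inhibition above a set limit at 5 µM in the primary screen, cut at about 50% in these data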
CYP2C9 act: activators of human CYP2C9. 96,000 compounds, 1.4% hits. activation factor at 5 µM. recombinant CYP2C9, luciferin-H conversion, luminescence; hits give high values; factor 1 = untreated enzyme, 0 = blocked;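 active means activation factor of 2 or more for CYP2C9 at a 5 µM dose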
CYP2C19 act: cytochrome P450 2C19 (human) activation; activation factor at 5 µM; AID 1025; P33261; 96,000 tested, under 10 active; recombinant CYP2C19, luciferin-H EGE luminescence; hits give high values; 0 = fully inhibited enzyme, 1 = untreated enzyme;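 active means activation factor of at least 2 at 5 µM in the primary screen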
Large screens that a line does not name were inactive; ! = not active in a repeat.

CC(=O)C1=C(c2ccccc2)NC(=O)NC1c1ccccc1OCC(=O)NCc1ccccc1 (stereo unspecified)	CYP2C9 inhib 95, CYP2C19 inhib 90
O=C(NCc1cccnc1)c1cccc2c1C(=O)N(Cc1cccnc1)C2	CYP2C19 inhib 76
CCCCC(=O)NC1(C(F)(F)F)C(=O)N(CC(C)C)C2=C1C(=O)CC(C)(C)C2 (stereo unspecified)	none
COc1ccc(C2c3sc(=O)[nH]c3SC3C4CCC(C4)C23)cc1 (stereo unspecified)	CYP2C19 inhib 56
Cc1nn(C)c(Oc2ccc(Cl)cc2)c1C(=O)O	none
CCn1c2ccccc2c2nnc(SCC(=O)NC(CC(C)C)C(=O)OC)nc21 (stereo unspecified)	CYP2C19 inhib 96.5
Cc1cc(C)c(NC2=NCC(=O)N2C2CCCCC2)c(C)c1	CYP2C9 inhib 85, CYP2C19 inhib 90
O=C(Nc1ccc(F)cc1)N1CCN(c2ccc3nnc(-c4ccc(F)cc4)n3n2)CC1	CYP2C9 inhib 55.2, CYP2C19 inhib 50.5
COC/C=C/C1=CC2=CC(=O)C(C)(OC(=O)c3cnc4ccccc4n3)C(=O)C2=CO1 (stereo unspecified)	none (no result: CYP2C9 inhib, CYP2C19 inhib, CYP2C9 act, CYP2C19 act)
CN(C)c1ccc(N=Cc2nc(-c3ccccc3)oc2O)cc1	CYP2C19 inhib 50 (no result: Cav32 inh)
CCOC(=O)c1sc(NC(=O)CSc2ncn[nH]2)c(C#N)c1C	CYP2C9 inhib 82, CYP2C19 inhib 79
CCOc1ccccc1NC(=O)CN(c1ccc(C)cc1)S(=O)(=O)c1c(C)noc1C	Cav32 inh -4.7, CYP2C9 inhib 96, CYP2C19 inhib 99
O=C(CSc1nccc(-c2ccc(Br)cc2)n1)NCCc1ccccc1	CYP2C19 inhib 62.2
O=[N+]([O-])c1cccc(C(=Nc2cccc(Cl)c2)NO)c1	CYP2C9 inhib 87, CYP2C19 inhib 91 (no result: Cav32 inh)
O=C(Cn1cnc2ccc(Cl)cc2c1=O)c1cccs1	CYP2C19 inhib 54
O=S(=O)(CCc1nc2ccccc2s1)c1ccc2ccccc2c1	none
Cc1c(C(=O)NCCSCc2ccc(Cl)cc2Cl)cccc1[N+](=O)[O-]	none
CCOC(=O)N1CCC(N2C(=O)c3ccc(C(=O)NCc4ccc(F)cc4)cc3C2=O)CC1	CYP2C9 inhib 58
O=C(Cn1cnc2c(nnn2Cc2ccc(Cl)cc2)c1=O)NCc1ccco1	none (no result: CYP2C9 inhib, CYP2C19 inhib, CYP2C9 act, CYP2C19 act)
CCc1c(C#N)c(N)nc(SCC(=O)OCc2ccccc2)c1C#N	none
CC(Oc1ccccc1F)C(=O)Nc1ccc2ccccc2c1 (stereo unspecified)	none (no result: CYP2C9 inhib, CYP2C19 inhib, CYP2C9 act, CYP2C19 act)
COC(=O)c1ccc(C(=O)OC)c(NC(=O)CSCc2ccccc2Br)c1	none
O=C1CC(c2cccs2)c2cc3c(cc2N1)OCO3 (stereo unspecified)	CYP2C19 inhib 67 (no result: Cav32 inh)
Cc1noc(C)c1COc1ccc(C(=O)OCC(=O)N2CC3(C)CC2CC(C)(C)C3)cc1 (stereo unspecified)	CYP2C9 inhib 53, CYP2C19 inhib 64
COc1ccc(CN(C(=O)Cc2c[nH]c3ccccc23)C(C(=O)NC2CCCCC2)c2ccc(C)o2)cc1 (stereo unspecified)	Cav32 inh -7.27, CYP2C9 inhib 94.4, CYP2C19 inhib 92.9
CCc1ccc2[nH]c(=O)c(C(c3nnnn3CCOC)N3CCN(c4ccccc4)CC3)cc2c1 (stereo unspecified)	CYP2C9 inhib 69
COC(=O)c1nn(-c2ccccc2)c(=O)cc1Oc1ccccc1	none
COC(=O)C[C@H]1c2cc(C(F)(F)F)ccc2S(=O)(=O)N1c1ccc(N(C)C)cc1	none (no result: CYP2C9 inhib, CYP2C19 inhib, CYP2C9 act, CYP2C19 act)
Cc1nc2ccc(NS(=O)(=O)c3ccc4c(c3)OCCO4)cc2s1	CYP2C9 inhib 98, CYP2C19 inhib 98
CCCN1C(=O)c2ccccc2NC1c1ccc(OC)cc1OC (stereo unspecified)	CYP2C9 inhib 53, CYP2C19 inhib 63
O=C(CSCSCC(=O)Nc1ccc2c(c1)OCO2)Nc1ccc2c(c1)OCO2	CYP2C9 inhib 80
CCOc1ccc(OCc2ccc(C(=O)N3CCc4ccccc4C3)o2)cc1	Cav32 inh -2.78, CYP2C19 inhib 50.9
Cc1ccccc1-c1ccc(C=Nc2c(C)n(C)n(-c3ccccc3)c2=O)o1	none
CC[C@@H]1C=C(C)C[C@H](C)C[C@H](OC)[C@H]2O[C@@](O)(C(=O)C(=O)N3CCCC[C@H]3C(=O)O[C@H](/C(C)=C/[C@@H]3CC[C@@H](O)[C@H](OC)C3)[C@H](C)[C@@H](O)CC1=O)[C@H](C)C[C@@H]2OC	none (no result: CYP2C9 inhib, CYP2C19 inhib, CYP2C9 act, CYP2C19 act)
O=C(NCC(=O)N(Cc1ccccc1)C(C(=O)NC1CCCCC1)c1ccco1)c1ccco1 (stereo unspecified)	none (no result: CYP2C9 inhib, CYP2C19 inhib, CYP2C9 act, CYP2C19 act)
O=C1c2ccccc2S(=O)(=O)c2cc(C(=O)N3CCC(N4CCCC4)CC3)ccc21	none (no result: CYP2C9 inhib, CYP2C19 inhib, CYP2C9 act, CYP2C19 act)
Cn1cccc1Cc1nnc(SCC(=O)Nc2cccc(Cl)c2)n1-c1ccc(F)cc1	Cav32 inh -10.2
CN(CCO)C(=O)CCC(=O)Nc1ccc(S(N)(=O)=O)cc1	none
COc1cc(-n2c(=O)c3ccccc3n(Cc3ccccc3)c2=O)cc(OC)c1OC	CYP2C19 inhib 62
Cc1ccc(Cn2ccc(NC(=O)CCSc3nc(-c4ccco4)cc(C(F)(F)F)n3)n2)cc1	Cav32 inh -9, CYP2C9 inhib 93, CYP2C19 inhib 81
CCn1c(SCC(=O)Nc2cc(C)on2)nnc1-c1c[nH]c2ccccc12	none (no result: CYP2C9 inhib, CYP2C19 inhib, CYP2C9 act, CYP2C19 act)
Cc1ccnc(NC(=O)C23CC4CC(CC(C4)C2)C3)c1	Cav32 inh -6.1, CYP2C19 inhib 94
Cc1nn(Cc2c(Cl)cccc2Cl)c(C)c1NC(=O)c1sc2ccccc2c1Cl	none
COC(=O)Nc1sc2c(c1C(=O)NCc1ccco1)CCCC2	none
O=C(/C=C/c1cccc(Cl)c1)Nc1ccncc1	CYP2C9 inhib 98.7, CYP2C19 inhib 99.0
Cn1c(=O)c2c(ncn2CC(=O)NCc2cccnc2)n(C)c1=O	none
Cc1cc(C)nc(NC(=NCCc2c[nH]c3ccccc23)NC(=O)c2ccco2)n1	CYP2C9 inhib 99, CYP2C19 inhib 96
CCc1nc(NCCCn2ccnc2)c2oc3ccccc3c2n1	CYP2C9 inhib 98.5, CYP2C19 inhib 90.8
Cc1onc(-c2c(Cl)cccc2Cl)c1C(=O)n1nnc2ccccc21	none
COc1ccc(S(=O)(=O)Nc2ccc(F)c(Cl)c2)cc1OC	CYP2C9 inhib 56, CYP2C19 inhib 100
CSCCC1NC(=O)NC1=O (stereo unspecified)	none
Cc1ccc(C2c3c(-c4ccccc4O)n[nH]c3C(=O)N2Cc2ccncc2)cc1 (stereo unspecified)	none
CCCCOC(=O)c1ccc(NC(=O)c2cc(Cl)ccc2OC)cc1	CYP2C9 act 2.5
CN(Cc1ccccc1)c1nc2c(c(=O)[nH]c(=O)n2C)n1CCOc1ccccc1	Cav32 inh -4.8, CYP2C9 inhib 54
O=C(Cn1c(C(=O)N2CCc3ccccc3C2)cc2sccc21)c1ccccc1	CYP2C9 inhib 64, CYP2C19 inhib 69
CC1CCCC(C)N1C(=O)c1cccc2c1-c1ccccc1/C2=N/O (stereo unspecified)	Cav32 inh -6.4 (no result: CYP2C9 inhib, CYP2C19 inhib, CYP2C9 act, CYP2C19 act)
CC(C)OC(=O)Cn1c(=O)sc2ccccc21	none
CCN1CCN(S(=O)(=O)c2cc(C)c(OC)cc2C)CC1	none
Oc1ccc(Cl)cc1-c1cc(-c2ccco2)[nH]n1	none
CC(=O)Nc1ccc(NC(=O)CN(c2ccc(F)cc2)S(=O)(=O)c2ccc3c(c2)OCCO3)cc1	none
C/C(CC(=O)NCc1ccco1)=N\NC(=O)Cc1ccccc1	none
Cn1cc(CC(=O)N2CCN(c3ccc(Cl)cc3)CC2)c2ccccc21	Cav32 inh -4.5, CYP2C19 inhib 70.6, CYP2C9 act 2.1
CCOC(=O)CSC1=C(C#N)C(c2ccc(C)cc2)C(C(=O)OC)C(=O)N1 (stereo unspecified)	CYP2C19 inhib 54
CC(C)CN(CC(C)C)S(=O)(=O)N1CCC(C(=O)NCCc2ccc(Cl)cc2)CC1	CYP2C9 inhib 54, CYP2C19 inhib 54
Cc1ccc(N/N=C/c2c(O)cc(C)oc2=O)cc1	CYP2C9 inhib 50.0
N#Cc1c(-c2ccco2)nc(NCC2CCCO2)[nH]c1=O (stereo unspecified)	none
